In PubChem BioAssay AID2313 (Broad Institute, 2010):
Hit rate of the full screen: of about 22,000 compounds, about 460 (2.1%) were called active. Roughly 2% stayed inconclusive and do not appear here. Only a selection was taken, and actives are over-represented in it overall. Unmarked numbers belong to inactive results.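 How the source made its calls: active means mean inhibition across valid replicates above about 65% (limit read from the data); inconclusive means mean under the limit, yet half or more replicates past it; inactive means the rest.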

assay: Shh-driven Gli reporter inhibition – luminescence, Shh-LIGHT2 cells, Gli-luciferase, primary screen (AID 2313); conditions: 30 h, stronger effect = higher value;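 further: pathway switched on by Shh-conditioned medium diluted 1 in 25 in low serum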

| Compound | inhibition |
| --- | --- |
| CCCN(C)C[C@H]1OCCCC[C@@H](C)Oc2ccc(N(C)C)cc2C(=O)N([C@H](C)CO)C[C@@H]1C | -12.9% |
| C[C@H]1CN([C@@H](C)CO)C(=O)c2cccc(NS(=O)(=O)c3ccc(F)cc3)c2O[C@@H]1CN(C)CC1CC1 | -16.6% |
| COc1ccc(S(=O)(=O)N(C)C[C@@H]2Oc3ccc(NC(=O)CCN4CCOCC4)cc3CC(=O)N([C@@H](C)CO)C[C@@H]2C)cc1 | 12.6% |
| C[C@H]1CN([C@@H](C)CO)C(=O)c2cccc(NS(=O)(=O)c3cccs3)c2O[C@H]1CN(C)C(=O)Nc1ccccc1 | 26.6% |
| Cc1ccc(S(=O)(=O)Nc2cccc3c2O[C@H](CN(C)S(=O)(=O)c2cn(C)cn2)[C@H](C)CN([C@H](C)CO)C3=O)cc1 | 21.4% |
| CC(C)NC(=O)N(C)C[C@@H]1Oc2c(NC(=O)c3cnccn3)cccc2C(=O)N([C@@H](C)CO)C[C@@H]1C | 2.03% |
| C[C@H](CO)N1C[C@H](C)[C@@H](CN(C)Cc2ccccc2)Oc2ccc(NC(=O)CCCN(C)C)cc2C1=O | -0.759% |
| Cc1ccc(-c2c[n+](=O)c3c(n2[O-])CCC3)cc1 | -26.9% |
| C[C@H]1CN([C@@H](C)CO)C(=O)Cc2cc(N(C)C)ccc2O[C@@H]1CN(C)Cc1ccc(-c2ccccc2)cc1 | 33.2% |
| COc1ccc(CN2C(=O)CC(Cc3ccc(C)cc3)C2=O)cc1OC (stereo not given) | 4.43% |
| C[C@@H]1CN([C@@H](C)CO)C(=O)c2cc(NC(=O)Nc3ccc(C(F)(F)F)cc3)ccc2O[C@@H]1CN(C)Cc1ccncc1 | 10.7% |
| Cc1ccc(C(=O)c2coc3ccc(O)c(CN(C)C)c23)cc1 | 38.9% |
| C[C@H](CO)N1C[C@H](C)[C@H](CN(C)Cc2ccc3c(c2)OCO3)Oc2c(cccc2N(C)C)C1=O | -27.6% |
| COc1ccc(S(=O)(=O)Nc2cccc3c2O[C@@H](CN(C)S(=O)(=O)c2ccccc2)[C@@H](C)CN([C@@H](C)CO)C3=O)cc1 | -0.37% |
| C[C@H](CO)N1C[C@H](C)[C@@H](CN(C)C(=O)Nc2ccc3c(c2)OCO3)Oc2c(cccc2N(C)C)C1=O | -27% |
| C[C@H](CO)N1C[C@H](C)[C@H](CN(C)C(=O)NC2CCCCC2)Oc2c(NC(=O)C3CC3)cccc2C1=O | -11.9% |
| Cc1cc(C)n2nc(-c3ccc(C(C)(C)C)cc3)cc2n1 | -92.6% |
| CC[C@]1(O)C[C@@H]2CN(CCc3c([nH]c4ccccc34)[C@@](C(=O)OC)(c3cc4c(cc3OC)N(C)[C@H]3[C@@](O)(C(=O)OC)[C@H](OC(C)=O)[C@]5(CC)C=CCN6CC[C@]43[C@@H]65)C2)C1 | 88.5% (active) |
| Oc1ccc(-n2cccc2)cc1 | 30.8% |
| Cc1ccc(OCc2n[nH]c(=S)n2C2CCCCC2)c2c1CCC2 | 9.84% |
| C[C@H](CO)N1C[C@H](C)[C@@H](CN(C)Cc2ccc(Cl)c(Cl)c2)Oc2c(NC(=O)Nc3ccccc3)cccc2C1=O | -0.821% |
| CCOC(=O)c1nnn2c3ccccc3c(=O)n(C)c12 | -16.2% |

| Compound | inhibition |
| --- | --- |
| COc1ccc(S(=O)(=O)Nc2cccc3c2O[C@@H](CN(C)S(=O)(=O)c2c(C)noc2C)[C@@H](C)CN([C@H](C)CO)C3=O)cc1 | 24.8% |
| CCOc1cc(/C=C2\SCOC2=O)ccc1O | -11.1% |
| COc1ccc(S(=O)(=O)N(C)C[C@@H]2OCCCC[C@@H](C)Oc3ccc(NS(C)(=O)=O)cc3C(=O)N([C@H](C)CO)C[C@@H]2C)cc1 | 54.6% |
| Cc1cc(=O)oc2cc(OCc3cccc(F)c3)ccc12 | -75.4% |
| COc1ccc(NC(=O)N(C)C[C@H]2Oc3c(NC(=O)NC(C)C)cccc3C(=O)N([C@@H](C)CO)C[C@H]2C)cc1 | -18.8% |
| O=C1C2CC3CC1CC(C(=O)O)(C3)C2 | -15.4% |
| C[C@@H]1CN([C@H](C)CO)C(=O)c2cccc(NC(=O)NC3CCCCC3)c2O[C@@H]1CN(C)CC1CCCCC1 | 23.2% |
| C[C@@H]1CN([C@H](C)CO)C(=O)c2cccc(NC(=O)c3nc4ccccc4s3)c2O[C@H]1CN(C)S(=O)(=O)c1ccc(Cl)cc1 | 11% |
| COc1ccc(NC(=O)Nc2ccc3c(c2)C(=O)N([C@@H](C)CO)C[C@H](C)[C@H](CN(C)CC2CCCCC2)O3)cc1 | -5.89% |
| COc1ccc(S(=O)(=O)N(C)C[C@H]2Oc3ccc(NC(=O)Nc4c(C)noc4C)cc3C(=O)N([C@@H](C)CO)C[C@@H]2C)cc1 | 14.6% |
| C[C@H](CO)N1C[C@H](C)[C@H](CN(C)C(=O)Nc2ccc(C(F)(F)F)cc2)Oc2ccc(N(C)C)cc2CC1=O | -27.1% |
| C[C@H]1CN([C@@H](C)CO)C(=O)c2cc(NC(=O)Nc3ccccc3)ccc2O[C@H]1CN(C)S(C)(=O)=O | -21% |
| C[C@H]1CN([C@@H](C)CO)C(=O)c2cc(NC(=O)Cc3cn(C)c4ccccc34)ccc2O[C@@H]1CN(C)Cc1ccc(Cl)c(Cl)c1 | 15.9% |
| COc1ccc(S(=O)(=O)N(C)C[C@H]2Oc3c(NC(=O)Nc4ccc5c(c4)OCO5)cccc3C(=O)N([C@H](C)CO)C[C@@H]2C)cc1 | 18.1% |
| C[C@@H]1CCCCO[C@@H](CN(C)C(=O)Nc2cccc3ccccc23)[C@@H](C)CN([C@H](C)CO)C(=O)c2cc(NS(C)(=O)=O)ccc2O1 | 33.2% |
| COc1ccc(S(=O)(=O)Nc2cccc3c2O[C@H](CN(C)C(=O)NC(C)C)[C@H](C)CN([C@H](C)CO)C3=O)cc1 | 4.9% |
| CC1(C)CC[C@]2(C(=O)O[C@@H]3O[C@H](CO)[C@@H](O)[C@H](O)[C@H]3O)CC[C@]3(C)C(=CCC4[C@@]5(C)CC[C@H](O[C@@H]6O[C@H](C(=O)O)[C@@H](O[C@@H]7OC[C@H](O)[C@H](O)[C@H]7O)[C@H](O)[C@H]6O)C(C)(C)C5CC[C@]43C)C2C1 (stereo not given in full) | 35.4% |
| O=C(CCCCn1cnc2ccccc21)c1ccccc1 | -10.1% |
| O=C(Oc1cccc(C(F)(F)F)c1)c1cc2ccc3ccccc3c2s1 | -31.9% |
| C[C@@H]1CCCCO[C@H](CN(C)C(=O)NC2CCCCC2)[C@@H](C)CN([C@H](C)CO)C(=O)c2cc(NS(C)(=O)=O)ccc2O1 | -30.2% |
| O=C1c2ccccc2C(=O)N1CC1OCc2ccccc2CO1 | -41.8% |
| Cc1ccc(S(=O)(=O)N(C)C[C@@H]2Oc3c(NC(=O)Nc4c(C)noc4C)cccc3C(=O)N([C@@H](C)CO)C[C@@H]2C)cc1 | -32.7% |

| Compound | inhibition |
| --- | --- |
| C[C@@H]1CN([C@H](C)CO)C(=O)Cc2cc(N(C)C)ccc2O[C@H]1CN(C)S(C)(=O)=O | -5.86% |
| CCCN(C)C[C@@H]1OCCCC[C@@H](C)Oc2ccc(NC(=O)CCCN(C)C)cc2C(=O)N([C@H](C)CO)C[C@@H]1C | -7.4% |
| C[C@@H]1CN([C@@H](C)CO)C(=O)c2cccc(NC(=O)NC3CCCCC3)c2O[C@@H]1CN(C)CC1CCCCC1 | -35.3% |
| Cc1ccc(S(=O)(=O)Nc2ccc3c(c2)C(=O)N([C@@H](C)CO)C[C@H](C)[C@@H](CN(C)CC2CC2)O3)cc1 | 11.4% |
| Cc1ccc(S(=O)(=O)N(C)C[C@H]2Oc3ccc(NC(=O)C4CC4)cc3C(=O)N([C@H](C)CO)C[C@H]2C)cc1 | 2.25% |
| CC(C)NC(=O)N(C)C[C@H]1Oc2c(NS(=O)(=O)c3ccc(Cl)cc3)cccc2C(=O)N([C@@H](C)CO)C[C@H]1C | 3.77% |
| Cc1ccc(S(=O)(=O)N(C)C[C@H]2Oc3c(NS(=O)(=O)c4ccc(Cl)cc4)cccc3C(=O)N([C@H](C)CO)C[C@@H]2C)cc1 | -17.4% |
| C[C@@H]1CN([C@@H](C)CO)C(=O)c2cc(NC(=O)c3ccncc3)ccc2O[C@@H]1CN(C)Cc1ccncc1 | 9.73% |
| C[C@@H]1CN([C@H](C)CO)C(=O)c2cccc(NS(=O)(=O)c3cn(C)cn3)c2O[C@H]1CN(C)Cc1ccc(C(=O)O)cc1 | 24.8% |
| C[C@@H]1CN([C@@H](C)CO)C(=O)c2cccc(NC(=O)c3nc4ccccc4s3)c2O[C@@H]1CN(C)Cc1ccc(Cl)c(Cl)c1 | -17.7% |
| Cc1ccc(S(=O)(=O)N(C)C[C@@H]2Oc3ccc(NS(=O)(=O)c4cn(C)cn4)cc3C(=O)N([C@@H](C)CO)C[C@H]2C)cc1 | -8.67% |
| Cc1noc(C)c1NC(=O)Nc1ccc2c(c1)CC(=O)N([C@H](C)CO)C[C@@H](C)[C@@H](CN(C)S(=O)(=O)c1ccc(Cl)cc1)O2 | -13.6% |
| C[C@H]1CN([C@@H](C)CO)C(=O)Cc2cc(NS(C)(=O)=O)ccc2O[C@@H]1CN(C)CC1CC1 | 70.7% (active) |
| C[C@H]1CN([C@@H](C)CO)C(=O)c2cccc(NC(=O)c3ccncc3)c2O[C@H]1CN(C)C | -21.4% |
| C[C@@H]1CN([C@H](C)CO)C(=O)Cc2cc(NS(C)(=O)=O)ccc2O[C@H]1CN(C)S(=O)(=O)c1ccccc1 | -3.98% |
| CC(C)NC(=O)N(C)C[C@H]1Oc2c(NS(=O)(=O)c3cccs3)cccc2C(=O)N([C@H](C)CO)C[C@H]1C | -35.4% |
| C[C@@H]1CN([C@H](C)CO)C(=O)c2cc(NC(=O)c3ccncc3)ccc2O[C@H]1CN(C)Cc1ccc(Oc2ccccc2)cc1 | 73.2% (active) |
| C[C@@H]1CN([C@H](C)CO)C(=O)c2cccc(NC(=O)Nc3cccc4ccccc34)c2O[C@@H]1CN(C)Cc1ccccc1 | 0.787% |
| COc1ccc(NC(=S)SC)cc1OC | -54.6% |
| COc1ccc(NC(=O)Nc2ccc3c(c2)CC(=O)N([C@@H](C)CO)C[C@@H](C)[C@@H](CN(C)Cc2ccc(C(F)(F)F)cc2)O3)cc1 | 13.9% |
| C[C@H]1CN([C@@H](C)CO)C(=O)Cc2cc(NC(=O)C3CC3)ccc2O[C@H]1CN(C)S(=O)(=O)c1ccc(Cl)cc1 | 30.4% |
